Laboratory results published in PubChem BioAssay (EPA / NIEHS).
Where “and” joins values, the source holds several entries; their conditions need not be identical. Equal values may be shown once. The source holds several records for some structures; these can differ, active in one and inactive in another. Calls of active or inactive are those of the source. Rule for the calls: active = hit-call score of the fitted dose curve at least 0.9, where 1 is the maximum; inactive = score below 0.9.

Columns and labels:
[1] = read-out: Interleukin-6 (IL6), IL6 (gene 3569); experiment: BSK_CASM3C_IL6: BioMAP Diversity Plus: CASM3C Assay for Interleukin-6 (IL6) Biomarker Activity for (AID 2283040); conditions: primary human coronary artery smooth muscle cells; actives raise or lower the signal
[2] = read-out: Tissue plasminogen activator (tPA), PLAT (gene 5327); experiment: BSK_BE3C_tPA: BioMAP Diversity Plus: BE3C Assay for Tissue plasminogen activator (tPA) Biomarker Activity (AID 2283041); conditions: primary human bronchial epithelial cells; actives raise or lower the signal;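 for outcome: tPA level quantified by ELISA one day after compound addition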
Summary of the method: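 Bidirectional curve fitting relative to DMSO defined activity, with tPA detected by ELISA in chemically treated human bronchial epithelial primary cells at 24 hours.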

[3] = read-out: Interleukin-8 (IL8), CXCL8 (gene 3576); experiment: BSK_CASM3C_IL8: BioMAP Diversity Plus: CASM3C Assay for Interleukin-8 (IL8) Biomarker Activity (AID 2283042); conditions: primary human coronary artery smooth muscle cells; actives raise or lower the signal;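 note: IL-8 protein level quantified by ELISA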
[4] = read-out: Human Leukocyte Antigen - DR isotype (HLADR), HLA-DRA (gene 3122); experiment: BSK_CASM3C_HLADR: BioMAP Diversity Plus: CASM3C Assay for Human Leukocyte Antigen - DR isotype (HLADR) Biomarker Activity (AID 2283043); conditions: primary human coronary artery smooth muscle cells; actives raise or lower the signal;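 note: cell-surface HLA-DR protein level quantified by ELISA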
[5] = read-out: Macrophage colony-stimulating factor (MCSF), CSF1 (gene 1435); experiment: BSK_CASM3C_MCSF: BioMAP Diversity Plus: CASM3C Assay for Macrophage colony-stimulating factor (MCSF) Biomarker Activity (AID 2283044); conditions: primary human coronary artery smooth muscle cells; actives raise or lower the signal;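 note: M-CSF protein amount quantified by ELISA after 24 h exposure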
[6] = read-out: Low-density lipoprotein receptor (LDLR), LDLR (gene 3949); experiment: BSK_CASM3C_LDLR: BioMAP Diversity Plus: CASM3C Assay for Low-density lipoprotein receptor (LDLR) Biomarker Activity (AID 2283045); conditions: primary human coronary artery smooth muscle cells; actives raise or lower the signal;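 note: LDLR protein level on the cell surface quantified by ELISA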
[7] = read-out: Monocyte Chemoattractant Protein-1 (MCP1), CCL2 (gene 6347); experiment: BSK_CASM3C_MCP1: BioMAP Diversity Plus: CASM3C Assay for Monocyte Chemoattractant Protein-1 (MCP1) Biomarker Activity (AID 2283046); conditions: primary human coronary artery smooth muscle cells; actives raise or lower the signal;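 note: MCP-1 level quantified by ELISA 24 h after dosing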
[8] = BSK_CASM3C_Proliferation: Cell Proliferation Assessment in the BioMAP Diversity Plus: CASM3C Assay (AID 2283047); conditions: primary human coronary artery smooth muscle cells;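 note: sulforhodamine B total protein stain as relative cell number at 560 nm; sub-confluent cells exposed 48 h before staining; fitted both ways against DMSO so gain or loss of cell number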
[9] = read-out: Monokine induced gamma interferon (MIG), CXCL9 (gene 4283); experiment: BSK_CASM3C_MIG: BioMAP Diversity Plus: CASM3C Assay for Monokine induced gamma interferon (MIG) Biomarker Activity (AID 2283048); conditions: primary human coronary artery smooth muscle cells; actives raise or lower the signal;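 note: MIG protein level measured by ELISA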
[10] = read-out: serum amyloid A (SAA), SAA1 (gene 6288); experiment: BSK_CASM3C_SAA: BioMAP Diversity Plus: CASM3C Assay for serum amyloid A (SAA) Biomarker Activity (AID 2283049); conditions: primary human coronary artery smooth muscle cells; actives raise or lower the signal;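 note: SAA protein level quantified by ELISA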

SMILES	outcome [1]	outcome [2]	outcome [3]	outcome [4]	outcome [5]	outcome [6]	outcome [7]	outcome [8]	outcome [9]	outcome [10]	AC50 [1]	AC50 [2]	AC50 [4]	AC50 [5]	AC50 [6]	AC50 [7]	AC50 [8]	AC50 [9]	AC50 [10]	AC50 [3]
CCCCOCCOCCOC(=O)CCCCC(=O)OCCOCCOCCCC	inactive	inactive	inactive	inactive	inactive	inactive	inactive	inactive	inactive	inactive										
Cc1ccc(S(=O)(=O)OCC(F)(F)C(F)(F)C(F)(F)C(F)(F)C(F)(F)C(F)F)cc1	inactive	inactive	inactive	inactive	inactive	inactive	inactive	inactive	inactive	inactive										
C=CC(=O)OCC(F)(F)C(F)(F)C(F)(F)C(F)(F)COC(=O)C=C	inactive	inactive	inactive	inactive		inactive					7.96 µM (active)	8.82 µM (active)	17.8 µM (active)	34.9 µM (active) and 30 µM (active)	12.2 µM (active)	45.8 µM (active) and 44 µM (active)	18.9 µM (active) and 31.4 µM (active)	28.6 µM (active) and 31 µM (active)	22.9 µM (active) and 16.1 µM (active)	
O=C(CC(=O)C(F)(F)C(F)(F)F)C(F)(F)F	inactive	inactive	inactive	inactive	inactive	inactive	inactive	inactive	inactive	inactive										
OCCCC(F)(F)C(F)(F)C(F)(F)F	inactive	inactive	inactive	inactive	inactive	inactive	inactive	inactive	inactive	inactive										
N=C(N)C(F)(F)C(F)(F)C(F)(F)C(F)(F)C(F)(F)C(F)(F)C(F)(F)F	inactive	inactive	inactive	inactive	inactive	inactive	inactive	inactive	inactive	inactive			30 µM (active)		27.1 µM (active)		46.1 µM (active)			
O=C(O)C(F)(F)C(F)(F)C(F)(F)F	inactive	inactive	inactive	inactive	inactive	inactive	inactive	inactive	inactive	inactive										
CCc1c(Br)c(Br)c(Br)c(Br)c1Br	inactive	inactive	inactive	inactive	inactive	inactive	inactive	inactive	inactive	inactive										
O=C(O)C(F)(F)C(F)(F)F	inactive	inactive	inactive	inactive	inactive	inactive	inactive	inactive	inactive	inactive										
O=S(=O)(O)C(F)(F)C(F)(F)C(F)(F)C(F)(F)C(F)(F)C(F)(F)C(F)(F)F	inactive	inactive	inactive	inactive	inactive	inactive	inactive	inactive	inactive	inactive										
O=S(=O)(OCC(F)F)C(F)(F)F	inactive	inactive	inactive	inactive	inactive	inactive	inactive	inactive	inactive	inactive										
FC1CC(F)(F)C(F)(F)C1(F)F (stereo not given)	inactive	inactive	inactive	inactive	inactive	inactive	inactive	inactive	inactive	inactive										
O=C(Cl)C(F)(F)C(F)(F)C(F)(F)C(F)(F)C(F)(F)C(F)(F)C(F)(F)C(F)(F)F	inactive	inactive	inactive	inactive	inactive	inactive	inactive	inactive	inactive	inactive		27.5 µM (active) and 22.8 µM (active)								
CCCCCCC(C)OC(=O)CCCCC(=O)OC(C)CCCCCC (stereo not given)	inactive	inactive	inactive	inactive	inactive	inactive	inactive	inactive	inactive	inactive										
O=C(O)C(F)(F)C(F)(F)C(F)(F)C(F)(F)C(F)(F)C(F)(F)C(F)(F)C(F)(F)C(F)(F)C(F)F	inactive	inactive	inactive	inactive	inactive	inactive	inactive	inactive	inactive	inactive										
C#C[C@]1(O)CC[C@H]2[C@@H]3CCc4cc(OC)ccc4[C@H]3CC[C@@]21C	inactive	inactive	inactive	inactive	inactive	inactive	inactive		inactive	inactive							0.253 µM (active)			
C=CC(=O)OCC(F)(F)C(F)(F)C(F)(F)C(F)(F)C(F)(F)C(F)(F)C(F)(F)F	inactive	inactive	inactive	inactive	inactive	inactive	inactive	inactive	inactive	inactive										
Nc1ccc([N+](=O)[O-])cc1O	inactive	inactive	inactive	inactive	inactive	inactive	inactive	inactive	inactive	inactive										

SMILES	outcome [1]	outcome [2]	outcome [3]	outcome [4]	outcome [5]	outcome [6]	outcome [7]	outcome [8]	outcome [9]	outcome [10]	AC50 [1]	AC50 [2]	AC50 [4]	AC50 [5]	AC50 [6]	AC50 [7]	AC50 [8]	AC50 [9]	AC50 [10]	AC50 [3]
CC(CCl)OP(=O)(OC(C)CCl)OC(C)CCl (stereo not given)	inactive	inactive	inactive	inactive		inactive		inactive	inactive	inactive				39.8 nM (active)		19.1 nM (active)				
C=C(C)C(=O)OCC(F)(F)C(F)(F)C(F)(F)F	inactive	inactive	inactive	inactive	inactive	inactive	inactive	inactive	inactive	inactive										
FC(F)(Br)C(F)(F)C(F)(F)C(F)(F)C(F)(F)C(F)(F)Br	inactive	inactive	inactive	inactive	inactive	inactive	inactive	inactive	inactive	inactive										
OCC(F)(F)C(F)(F)C(F)(F)C(F)(F)C(F)(F)C(F)F	inactive	inactive	inactive	inactive	inactive	inactive	inactive	inactive	inactive	inactive										
O=P(O)(O)OCCC(F)(F)C(F)(F)C(F)(F)C(F)(F)C(F)(F)C(F)(F)F	inactive	inactive	inactive	inactive	inactive	inactive	inactive	inactive	inactive	inactive		3.64 µM (active)				258 nM (active)			457 nM (active)	
OCC(F)(F)C(F)(F)C(F)(F)C(F)F	inactive	inactive	inactive	inactive	inactive	inactive	inactive	inactive	inactive	inactive					0.292 µM (active)					
Oc1ccc(Nc2ccccc2)cc1	inactive	inactive	inactive		inactive		inactive		inactive	inactive			2.54 µM (active)		2.43 µM (active)		30.1 µM (active)			
OCCCC(F)(F)C(F)(F)C(F)(F)C(F)(F)C(F)(F)C(F)(F)C(F)(F)F			inactive								42.1 µM (active) and 48.2 µM (active)	35.7 µM (active) and 30 µM (active)	23.3 µM (active) and 49 µM (active)	22.1 µM (active) and 43.6 µM (active)	43.7 µM (active) and 45.9 µM (active)	38.3 µM (active) and 28.9 µM (active)	18.4 µM (active) and 20.3 µM (active)	41.7 µM (active) and 41.9 µM (active)	37.6 µM (active) and 22.7 µM (active)	49 µM (active)
O=C(O)C=C(C(F)(F)F)C(F)(F)F			inactive		inactive	inactive	inactive			inactive	13.2 µM (active) and 1.37 µM (active)	8.7 µM (active) and 1.53 µM (active)	9.93 µM (active) and 597 nM (active)				30 µM (active)	27.4 µM (active) and 220 nM (active)		
O=C(O)C(F)(F)C(F)(F)C(F)(F)C(F)(F)C(F)(F)C(F)(F)C(F)(F)C(F)(F)C(F)(F)C(F)(F)C(F)(F)C(F)(F)C(F)(F)F	inactive	inactive	inactive	inactive	inactive	inactive	inactive	inactive	inactive	inactive						33.9 nM (active)				
O=C(O)C(F)(F)C(F)(F)C(F)(F)C(F)(F)C(F)(F)C(F)(F)C(F)(F)C(F)(F)C(F)(F)C(F)(F)C(F)(F)C(F)(F)F	inactive	inactive	inactive	inactive	inactive	inactive	inactive	inactive	inactive				16.1 µM (active)						2.34 µM (active) and 3.54 µM (active)	
FC(F)(I)C(F)(F)C(F)(F)C(F)(F)I		inactive	inactive	inactive		inactive					45.6 µM (active) and 44.9 µM (active) and 30 µM (active)	46.5 µM (active) and 43.2 µM (active)	50.5 µM (active)	47.5 µM (active) and 50.2 µM (active) and 46.8 µM (active)	23.6 µM (active) and 43.5 µM (active)	44.4 µM (active) and 46 µM (active) and 46.1 µM (active)	43.4 µM (active) and 49.7 µM (active) and 43.9 µM (active)	44.3 µM (active) and 48.1 µM (active) and 46.8 µM (active)	47.5 µM (active) and 45 µM (active) and 47.6 µM (active)	47.5 µM (active) and 48.2 µM (active)
FC(F)(F)C(F)(F)C(F)(F)C(F)(F)CCI	inactive	inactive	inactive	inactive	inactive	inactive	inactive	inactive	inactive	inactive								18.7 µM (active)		
OCC(F)(F)C(F)(F)C(F)(F)F	inactive	inactive	inactive	inactive	inactive	inactive	inactive	inactive	inactive	inactive										
C=C(C)C(=O)OCCC(F)(F)C(F)(F)C(F)(F)C(F)(F)C(F)(C(F)(F)F)C(F)(F)F	inactive	inactive	inactive	inactive	inactive	inactive	inactive	inactive	inactive	inactive										
O=C(O)C(F)(F)C(F)(F)C(F)(F)C(F)(F)C(F)(F)C(F)(F)C(F)(F)C(F)(F)Cl	inactive		inactive	inactive	inactive	inactive	inactive	inactive	inactive	inactive		30 µM (active) and 20.4 µM (active)								
CCCCCCCCC(F)(F)C(F)(F)C(F)(F)C(F)(F)C(F)(F)C(F)(F)F	inactive	inactive	inactive	inactive	inactive	inactive	inactive	inactive	inactive	inactive										
